Test in all cases: NCI-60 one-dose screen, 48 h (100 = growth as untreated, 0 = no growth, -100 = all killed)
Details in all cases: 10 µM unless noted

For assay [1], the system named is T-47D breast.
Assay [2] concerns BT-549 breast.
For assay [3], the system named is MDA-MB-435 melanoma.
Assay [4] has as its system SW-620 colon.
The test system of assay [5] is MCF7 breast.
Assay [6] relates to HCC-2998 colon.
In assay [7] the test system is KM12 colon.
Assay [8] concerns HCT-116 colon.

Molecules are shown by their SMILES. Several values for one entry are separate records, joined by “and”; a condition that tells them apart may be missing. Identical values can stand only once. This is part of a sample that, as a whole, favours compounds with a hit. Of some 83,000 tested, about 20% had one in any assay.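 For each line, cells grew in 96-well plates with the test compound present at a single concentration for 48 hours.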 Values without a mark were called inactive. Activity calls are given as the source filed them. Rule for the calls: active = growth percent below 10; inactive = the rest. Where a SMILES comes first, the peptide text is derived from it. [ ]: non-standard residue; d: D form. ξ: configuration not given here. ξD = NC(CC(=O)O)C(=O)O

For the compound `Oc1ccc(Cl)cc1C(c1cc(Cl)ccc1O)C(Cl)(Cl)Cl`, the growth in assay [1] is 9.95% (active); in assay [2] it was 44.9%; in assay [3], 29.4%; in assay [4], 4.62% (active); in assay [5] it was 8.95% (active); in assay [6] it was -45.5% (active). For the same compound, in assay [7], the growth was -55.5% (active).

Regarding `O=C(c1ccccc1)C(Br)C(Br)c1ccccc1` (stereo not drawn), the growth in assay [1] is 31%; in assay [2] it was 101%; in assay [3] it was 74.6%; in assay [4], -76.9% (active); in assay [5], 31.3%; in assay [6], 93.3%. Moreover, in assay [7], the growth was 55.1%.

Consider `C=C1C(=O)OC2CC3(C)CCCC(C)C3=CC12` (stereo not drawn), for which the growth in assay [5] is -91.8% [100 µM] (active) and -84.5% [100 µM] (active).

Turning to `Oc1c(C(Nc2ccccc2)c2ccccc2)ccc2cccnc12` (stereo not drawn), the growth in assay [2] was 49.8%; in assay [3] it was 23.8%; in assay [4] it was 45.1%; in assay [5], 16.3%; in assay [8] it was 19.3%; in assay [6] it was 44.9%. Besides, the growth in assay [7] was 32.5%.

For `CN(Cc1ccccc1)c1ccc(SC#N)cc1`, the growth was 43.9% in assay [2]; 94.7% in assay [3]; 85.3% in assay [4]; 76.3% in assay [5]; 39.5% in assay [8]; 89.8% in assay [6]. The growth in assay [7] is 40.4%.

Regarding `O/N=C1\c2ccccc2-c2ccc(F)cc21`, the growth is 97.4% in assay [2]; 114% in assay [3]; 112% in assay [4]; 25.6% in assay [5]; 98.3% in assay [8]; 95.1% in assay [6].

As to `O=C1C(=O)c2cc([N+](=O)[O-])ccc2-c2ccccc21`, the growth in assay [1] was -35.6% (active); in assay [3], -79.3% (active); in assay [4] it was -81.1% (active); in assay [5], -55.3% (active); in assay [6] it was 65.9%; in assay [7], -81.7% (active).

Regarding `CCCCCCCCC(=O)OCCCC(CCC(CCC1CCCO1)OC(=O)CCCCCCCC)OC(=O)CCCCCCCC` (stereo not drawn), the growth in assay [2] was 92.7%; in assay [3] it was 104%; in assay [4], 99.8%; in assay [5], 100%; in assay [6] it was 123%; in assay [7], 103%.

Turning to `Nc1nc2ncc(CNc3ccc(C(=O)NC(CCC(=O)NC(CCC(=O)NC(CCC(=O)NC(CCC(=O)NC(CCC(=O)O)C(=O)O)C(=O)O)C(=O)O)C(=O)O)C(=O)O)cc3)nc2c(=O)[nH]1` (stereo not drawn), the growth in assay [2] is 106%; in assay [3], 111%; in assay [4], 105%; in assay [5], 98.7%; in assay [8], 103%; in assay [6] it was 117%. Moreover, in assay [7], the growth was 101%.

Take `COc1cc(NC(=O)C2=C(C)NC(C)=C(C(=O)Nc3cc(OC)c(Cl)cc3OC)C2c2cccc([N+](=O)[O-])c2)c(OC)cc1Cl`: the growth in assay [2] is 36.9%; in assay [3] it was 9.7% (active); in assay [4] it was 46.4%; in assay [5] it was 14.5%; in assay [8] it was 23.9%; in assay [6], 15.6%. Moreover, the growth in assay [7] is 18.3%.

Take `O=[N+]([O-])/C(=C/c1ccccc1)c1ccccc1`: the growth was 93% in assay [2]; 107% in assay [3]; 107% in assay [4]; 97.4% in assay [5]; 96.5% in assay [8]; 94.1% in assay [6]. For the same compound, the growth in assay [7] was 107%.

`Cc1cc2nc(CC(=O)c3ccncc3)c(=O)[nH]c2cc1C`: the growth in assay [2] is 88.9%; in assay [3], 107%; in assay [4], 103%; in assay [5], 88.5%; in assay [8], 88.5%; in assay [6], 102%. In assay [7], the growth is 103%.

Consider `CCCCCCCCCCCC[S+](C)CC(=O)[O-]` (stereo not drawn), for which the growth in assay [2] was -29.2% (active); in assay [3], 47.2%; in assay [4] it was 69.9%; in assay [5], 58.2%; in assay [8], 45.5%; in assay [6], 34.4%. Further, the growth in assay [7] was 30.7%.

Take `CCOC(=O)NC(/C=C/c1ccccc1)NC(=O)OCC`: the growth in assay [2] was 107%; in assay [3], 106%; in assay [4] it was 100%; in assay [5] it was 101%; in assay [8] it was 93.6%; in assay [6], 112%. In assay [7], the growth was 107%.

For `C[C@@H]1CCC([C@@H](C)[C@H]2CC[C@H]3[C@@H]4CC[C@H]5C[C@@H](O)CC[C@]5(C)[C@H]4CC[C@]23C)=NC1`, the growth in assay [5] is 8.1% [100 µM] (active) and -46.7% [100 µM] (active).

Turning to `NCC(=O)NC(CC(=O)O)C(=O)O` (stereo not drawn) (H-Gly-[ξD]-OH), the growth in assay [2] was 102%; in assay [3], 99.5%; in assay [4], 98.9%; in assay [5], 100%; in assay [8], 106%; in assay [6], 110%. Further, the growth in assay [7] was 107%.

Consider `COc1ccc2nc3cc(Cl)ccc3c(NCCCCCN3CCCCC3)c2c1`, for which the growth in assay [2] is 19%; in assay [3], -92% (active); in assay [4], -27.4% (active); in assay [5], -33.5% (active); in assay [6], -76.7% (active); in assay [7] it was -12.8% (active).
